PubChem BioAssay (EPA / NIEHS)
Records with an inconclusive call do not appear. The source made the active and inactive calls. Rule for the calls, unless noted: active = hit-call score of the fitted dose curve at least 0.9, where 1 is the maximum; inactive = score below 0.9.

What was measured:
[1] = molecular target: Paired box protein Pax-6 (Homo sapiens) (UniProt P26367); test: ATG_Pax6_CIS: Attagene CIS-FACTORIAL HepG2 Assay for human Paired Box 6 (PAX6) (AID 2282956); conditions: HepG2 CIS-FACTORIAL PAX6 reporter transcription, RNA readout; actives raise or lower the signal
Paired box protein Pax-6 (Homo sapiens), sequence (P26367 whole entry, looked up): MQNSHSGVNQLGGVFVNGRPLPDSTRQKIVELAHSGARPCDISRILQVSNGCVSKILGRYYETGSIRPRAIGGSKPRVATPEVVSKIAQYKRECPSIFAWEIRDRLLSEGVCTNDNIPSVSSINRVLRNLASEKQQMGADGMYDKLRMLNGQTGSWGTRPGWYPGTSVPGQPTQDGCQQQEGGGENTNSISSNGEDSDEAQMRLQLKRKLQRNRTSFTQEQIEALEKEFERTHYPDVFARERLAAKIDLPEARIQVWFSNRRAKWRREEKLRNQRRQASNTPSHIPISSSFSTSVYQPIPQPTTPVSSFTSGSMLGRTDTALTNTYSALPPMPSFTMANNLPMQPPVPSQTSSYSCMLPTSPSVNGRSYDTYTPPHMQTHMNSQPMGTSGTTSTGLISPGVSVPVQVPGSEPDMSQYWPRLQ
Summary of the method: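 Readout: reporter transcript fluorescence after RT-PCR and capillary electrophoresis. Cells: HepG2, transiently transfected with cis-regulated MRTUs. Exposure 24 h. Gain or loss of signal fitted bidirectionally relative to DMSO.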

[2] = ATG_PXRE_CIS: Attagene CIS-FACTORIAL HepG2 Assay for human Pregnane X Receptor Element (PXRE) (AID 2282957); conditions: HepG2 Attagene CIS-FACTORIAL PXRE reporter, mRNA; actives raise or lower the signal
Summary of the method: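 Endogenous transcription factor activity in HepG2 was gauged through induction of reporter mRNA driven by a cis-regulating promoter element, sampled 24 h post-treatment. Activity was fitted in both directions against DMSO negative control.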

[3] = ATG_PPRE_CIS: Attagene CIS-FACTORIAL HepG2 Assay for human Peroxisome Proliferator-activated Response Element (PPRE) (AID 2282958); conditions: HepG2 PPRE cis-element reporter, Attagene transcription factor profiling; actives raise or lower the signal
Summary of the method: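 HepG2 cells transiently transfected with multiplexed cis-element reporter units measure endogenous transcription factor activity. After 24 h compound exposure, reporter mRNA is quantified by RT-PCR, 6-FAM labeling, HpaI digestion and capillary electrophoresis; bidirectional fits are made against DMSO baseline.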

[4] = ATG_RORE_CIS: Attagene CIS-FACTORIAL HepG2 Assay for human RAR-related Orphan Receptor Element (RORE) (AID 2282959); conditions: HepG2 Attagene cis-factorial RORE reporter, mRNA; actives raise or lower the signal
Summary of the method: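 HepG2 cells transiently transfected with multiple cis-element reporter transcription units, exposed to chemical for 24 h. Reporter mRNA quantified by RT-PCR, 6-FAM primer-extension labeling, HpaI digestion and capillary electrophoresis; bidirectional fit versus DMSO baseline.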

[5] = ATG_Sox_CIS: Attagene CIS-FACTORIAL HepG2 Assay for human SRY-box transcription factor (SOX) (AID 2282960); conditions: HepG2 Attagene cis-factorial SOX reporter, mRNA; actives raise or lower the signal
Summary of the method: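 HepG2 cells transiently transfected with cis-element-driven multiple reporter transcription units, dosed 24 h; reporter mRNA measured by RT-PCR, FAM labelling, HpaI digestion and capillary electrophoresis. Bidirectional fit versus DMSO baseline.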

[6] = molecular target: Transcription factor Sp1 (Homo sapiens) (UniProt P08047); test: ATG_Sp1_CIS: Attagene CIS-FACTORIAL HepG2 Assay for human Specificity Protein 1 (Sp1) (AID 2282961); conditions: HepG2 Sp1 cis-reporter transcription, actives raise or lower the signal
Transcription factor Sp1 (Homo sapiens), sequence (P08047 whole entry, looked up): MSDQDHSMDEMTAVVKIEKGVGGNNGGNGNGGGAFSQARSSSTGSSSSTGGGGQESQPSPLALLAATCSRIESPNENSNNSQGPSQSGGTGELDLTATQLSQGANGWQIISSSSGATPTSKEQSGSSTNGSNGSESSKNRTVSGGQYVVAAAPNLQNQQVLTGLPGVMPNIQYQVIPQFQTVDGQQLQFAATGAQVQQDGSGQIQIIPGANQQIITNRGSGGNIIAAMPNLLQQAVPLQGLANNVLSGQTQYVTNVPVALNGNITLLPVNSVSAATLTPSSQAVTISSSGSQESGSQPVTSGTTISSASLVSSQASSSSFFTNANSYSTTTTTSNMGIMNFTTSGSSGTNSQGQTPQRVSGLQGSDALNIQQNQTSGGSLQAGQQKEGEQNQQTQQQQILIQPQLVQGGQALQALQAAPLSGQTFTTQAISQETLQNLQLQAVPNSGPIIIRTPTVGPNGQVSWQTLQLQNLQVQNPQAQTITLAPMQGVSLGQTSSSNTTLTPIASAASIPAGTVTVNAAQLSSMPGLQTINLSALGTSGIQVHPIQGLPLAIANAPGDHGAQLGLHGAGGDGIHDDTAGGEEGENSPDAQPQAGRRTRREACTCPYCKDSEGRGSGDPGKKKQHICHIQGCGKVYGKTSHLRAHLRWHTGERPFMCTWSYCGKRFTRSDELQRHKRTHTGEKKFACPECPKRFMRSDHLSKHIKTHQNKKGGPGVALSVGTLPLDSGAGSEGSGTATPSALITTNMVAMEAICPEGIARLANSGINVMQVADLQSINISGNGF
Summary of the method: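 HepG2 cells transiently transfected with multiple reporter transcription units driven by cis-regulatory elements; Sp1-responsive reporter mRNA measured 24 h after dosing by RT-PCR and capillary electrophoresis fluorescence, fitted bidirectionally against DMSO baseline.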

[7] = ATG_SREBP_CIS: Attagene CIS-FACTORIAL HepG2 Assay for human Sterol Regulatory Element Binding (SREBP) (AID 2282962); conditions: HepG2 Attagene cis-factorial SREBP reporter, mRNA; actives raise or lower the signal
Summary of the method: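 Readout: fluorescent reporter-transcript peaks resolved by capillary electrophoresis after RT-PCR. Cells were human HepG2 carrying transfected cis-promoter reporter constructs, dosed for 24 h. Gain or loss of signal was fitted against DMSO controls.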

[8] = molecular target: Signal transducer and activator of transcription 3 (Homo sapiens) (UniProt P40763); test: ATG_STAT3_CIS: Attagene CIS-FACTORIAL HepG2 Assay for human Signal Transducer and Activator of Transcription 3 (STAT3) (AID 2282963); conditions: HepG2, Attagene cis-factorial STAT3 reporter transcription; actives raise or lower the signal
Signal transducer and activator of transcription 3 (Homo sapiens), sequence (P40763 whole entry, looked up): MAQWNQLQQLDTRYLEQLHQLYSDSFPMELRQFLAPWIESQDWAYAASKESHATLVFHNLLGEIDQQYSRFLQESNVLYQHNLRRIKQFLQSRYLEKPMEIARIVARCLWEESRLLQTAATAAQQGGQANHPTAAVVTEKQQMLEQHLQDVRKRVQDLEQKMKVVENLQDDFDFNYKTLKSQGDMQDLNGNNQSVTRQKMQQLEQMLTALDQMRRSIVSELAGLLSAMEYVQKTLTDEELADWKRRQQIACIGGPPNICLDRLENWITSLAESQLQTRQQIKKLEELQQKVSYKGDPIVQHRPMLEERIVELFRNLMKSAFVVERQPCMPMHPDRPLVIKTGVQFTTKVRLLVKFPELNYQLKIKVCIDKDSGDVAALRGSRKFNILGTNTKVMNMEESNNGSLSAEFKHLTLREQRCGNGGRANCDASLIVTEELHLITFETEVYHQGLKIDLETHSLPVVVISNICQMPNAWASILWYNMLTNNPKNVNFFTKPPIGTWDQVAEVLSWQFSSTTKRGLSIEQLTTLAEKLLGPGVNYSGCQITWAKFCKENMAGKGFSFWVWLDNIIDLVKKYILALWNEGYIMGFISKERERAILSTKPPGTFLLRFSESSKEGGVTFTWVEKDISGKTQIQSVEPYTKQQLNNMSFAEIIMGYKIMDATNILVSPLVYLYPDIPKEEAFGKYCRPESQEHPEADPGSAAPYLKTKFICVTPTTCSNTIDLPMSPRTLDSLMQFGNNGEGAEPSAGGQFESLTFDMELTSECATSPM
Summary of the method: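 HepG2, MRTU-transfected, 24 h dosing. RNA → RT → PCR → FAM label → HpaI → CE. Bidirectional fit vs DMSO.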

[9] = ATG_TA_CIS: Attagene CIS-FACTORIAL HepG2 Assay for human TA Basal Promoter (AID 2282964); conditions: HepG2 Attagene CIS-factorial TA basal promoter reporter; actives raise or lower the signal
Summary of the method: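 Multiplexed mRNA reporter assay, HepG2, 24 h. Reporter cDNA amplified, 6-FAM primer-extended, HpaI-cut, CE-sized; DMSO = negative control and baseline.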

[10] = ATG_TCF_b_cat_CIS: Attagene CIS-FACTORIAL HepG2 Assay for human T-Cell-Factor with beta-catenin (TCF/b-cat) (AID 2282965); conditions: HepG2 TCF/beta-catenin cis-reporter transcription, actives raise or lower the signal
Summary of the method: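 In this cis-format system, transfected HepG2 cells report endogenous transcription factor activity. Readout after 24 h exposure is reporter transcript abundance from RT-PCR and capillary electrophoresis, analysed for gain or loss of signal versus DMSO.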

[11] = ATG_TAL_CIS: Attagene CIS-FACTORIAL HepG2 Assay for human TAL Basal Promoter (AID 2282966); conditions: HepG2 Attagene cis-factorial TAL promoter reporter; actives raise or lower the signal;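 note: background control endpoint measuring basal TAL promoter reporter mRNA not a specific factor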
Summary of the method: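 Endogenous transcription-factor activity is sensed in HepG2 cells through transfected cis-promoter reporter constructs. After 24 h dosing, reporter transcripts are quantified by RT-PCR and capillary electrophoresis. Gain or loss of signal is fitted relative to DMSO.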

[12] = ATG_TGFb_CIS: Attagene CIS-FACTORIAL HepG2 Assay for human Transforming Growth Factor (TGF) (AID 2282967); conditions: HepG2 Attagene CIS TGFb reporter, mRNA transcription; actives raise or lower the signal
Summary of the method: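 Transcript-level reporter readout: HepG2 transfectants, 24 h exposure, RNA to cDNA, reporter-specific PCR, fluorescent primer extension, capillary sizing against ROX standards. Gain- or loss-of-signal relative to DMSO.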

[13] = ATG_VDRE_CIS: Attagene CIS-FACTORIAL HepG2 Assay for human Vitamin D Receptor Element (VDRE) (AID 2282968); conditions: HepG2 VDRE cis-reporter transcription, actives raise or lower the signal
Summary of the method: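 Steps: transfect HepG2 with multiple reporter transcription units; dose chemicals 24 h; isolate RNA; RT-PCR; label with 6-FAM primer extension; HpaI digest; capillary electrophoresis. Curves fitted both directions against DMSO.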

[14] = molecular target: Nuclear receptor subfamily 1 group I member 3 (Homo sapiens) (UniProt Q14994); test: ATG_CAR_TRANS: Attagene TRANS-FACTORIAL HepG2 Assay for human Constitutive Androstane Receptor (CAR) (AID 2282969; active = hit-call score of the fitted dose curve at least 0.9, where 1 is the maximum;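 note: activators raise reporter mRNA above DMSO so AC50 marks induction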); conditions: HepG2 Attagene TRANS-FACTORIAL CAR reporter
Nuclear receptor subfamily 1 group I member 3 (Homo sapiens), sequence (Q14994 whole entry, looked up, the tested form may be a part): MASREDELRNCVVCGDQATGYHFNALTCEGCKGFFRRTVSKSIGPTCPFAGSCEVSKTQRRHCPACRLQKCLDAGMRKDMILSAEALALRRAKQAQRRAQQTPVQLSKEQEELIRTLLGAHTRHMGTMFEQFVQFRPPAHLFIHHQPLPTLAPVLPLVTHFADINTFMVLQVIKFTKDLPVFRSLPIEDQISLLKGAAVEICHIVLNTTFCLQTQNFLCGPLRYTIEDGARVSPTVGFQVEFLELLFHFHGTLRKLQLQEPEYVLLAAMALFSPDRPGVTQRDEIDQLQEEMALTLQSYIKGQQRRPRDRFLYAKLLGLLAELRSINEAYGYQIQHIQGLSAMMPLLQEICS
Summary of the method: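 Steps: transient transfection of HepG2 with multiple GAL4-UAS reporter units; 24 h compound incubation; RNA isolation, RT-PCR, 6-FAM primer extension, HpaI digest; capillary electrophoresis. Gain-of-signal relative to DMSO negative control.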

[15] = molecular target: Estrogen receptor (Homo sapiens) (UniProt P03372); test: ATG_ERa_TRANS: Attagene TRANS-FACTORIAL HepG2 Assay for human Estrogen Receptor alpha (ERa) (AID 2282970; active = hit-call score of the fitted dose curve at least 0.9, where 1 is the maximum); conditions: HepG2 Attagene TRANS ERa GAL4 reporter, mRNA
Estrogen receptor (Homo sapiens), sequence (P03372 whole entry, looked up, the tested form may be a part): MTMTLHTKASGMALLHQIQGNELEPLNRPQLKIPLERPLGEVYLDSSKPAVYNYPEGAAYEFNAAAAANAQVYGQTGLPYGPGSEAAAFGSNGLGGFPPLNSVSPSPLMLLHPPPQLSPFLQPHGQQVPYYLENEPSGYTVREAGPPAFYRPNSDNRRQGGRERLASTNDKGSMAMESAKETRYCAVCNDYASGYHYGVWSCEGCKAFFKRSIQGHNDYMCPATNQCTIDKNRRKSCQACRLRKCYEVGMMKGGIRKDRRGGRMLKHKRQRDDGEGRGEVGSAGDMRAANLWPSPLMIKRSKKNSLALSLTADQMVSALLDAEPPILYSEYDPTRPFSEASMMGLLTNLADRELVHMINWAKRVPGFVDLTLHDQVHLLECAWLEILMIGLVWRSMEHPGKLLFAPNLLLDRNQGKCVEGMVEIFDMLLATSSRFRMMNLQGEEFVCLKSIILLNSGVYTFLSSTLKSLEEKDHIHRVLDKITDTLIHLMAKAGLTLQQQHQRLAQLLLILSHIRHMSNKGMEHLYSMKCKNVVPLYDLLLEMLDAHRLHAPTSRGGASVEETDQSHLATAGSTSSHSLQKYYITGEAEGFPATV
Summary of the method: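 Transfected HepG2 cells carrying GAL4-UAS-driven reporter units were dosed for 24 hours. Total RNA was reverse-transcribed, reporter sequences PCR-amplified, FAM-labelled, HpaI-digested and resolved by capillary electrophoresis. Increases over DMSO control defined activity.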

[16] = molecular target: Steroid hormone receptor ERR1 (Homo sapiens) (UniProt P11474); test: ATG_ERRa_TRANS: Attagene TRANS-FACTORIAL HepG2 Assay for human Estrogen-Related Receptor alpha (ERRa) (AID 2282971; active = hit-call score of the fitted dose curve at least 0.9, where 1 is the maximum); conditions: HepG2 Attagene TRANS reporter, ERRa transactivation
Steroid hormone receptor ERR1 (Homo sapiens), sequence (P11474 whole entry, looked up, the tested form may be a part): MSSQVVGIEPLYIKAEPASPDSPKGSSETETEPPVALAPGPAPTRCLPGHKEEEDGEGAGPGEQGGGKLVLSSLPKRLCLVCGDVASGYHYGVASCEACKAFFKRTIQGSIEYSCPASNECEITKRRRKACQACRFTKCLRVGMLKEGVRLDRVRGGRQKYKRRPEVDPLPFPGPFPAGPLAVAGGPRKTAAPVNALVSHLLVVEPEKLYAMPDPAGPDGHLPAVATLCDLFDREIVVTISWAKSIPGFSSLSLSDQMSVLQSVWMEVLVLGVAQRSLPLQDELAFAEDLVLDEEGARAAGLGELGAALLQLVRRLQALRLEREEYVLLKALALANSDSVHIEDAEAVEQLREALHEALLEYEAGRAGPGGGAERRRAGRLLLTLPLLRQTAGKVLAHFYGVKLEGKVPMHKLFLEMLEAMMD
Summary of the method: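 HepG2 cells were transiently transfected with multiple GAL4-UAS reporter units, then dosed with compound for 24 h. Total RNA was reverse-transcribed, reporter cDNA PCR-amplified and fluorescently labelled, and fragments resolved by capillary electrophoresis; induction was compared with DMSO.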

[17] = molecular target: X-box-binding protein 1 (Homo sapiens) (UniProt P17861); test: ATG_Xbp1_CIS: Attagene CIS-FACTORIAL HepG2 Assay for human X-box Binding Protein 1 (XBP1) (AID 2282972); conditions: HepG2 XBP1 cis-element reporter, Attagene multiplex; actives raise or lower the signal
X-box-binding protein 1 (Homo sapiens), sequence (P17861 whole entry, looked up, the tested form may be a part): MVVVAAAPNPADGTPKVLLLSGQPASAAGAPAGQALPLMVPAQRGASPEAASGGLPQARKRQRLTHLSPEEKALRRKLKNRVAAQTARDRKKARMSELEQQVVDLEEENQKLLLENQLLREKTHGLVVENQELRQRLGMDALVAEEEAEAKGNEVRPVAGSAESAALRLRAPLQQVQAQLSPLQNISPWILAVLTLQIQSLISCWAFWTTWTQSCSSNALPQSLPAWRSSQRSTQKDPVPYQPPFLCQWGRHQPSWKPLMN
Summary of the method: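 Read-out: fluorescent reporter mRNA fragments resolved by capillary electrophoresis after RT-PCR. Human HepG2 liver cells carried transfected cis-promoter reporter units and were exposed to chemicals for 24 hours. Gain or loss of signal fitted relative to DMSO baseline.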

[18] = ATG_M_19_TRANS: Attagene TRANS-FACTORIAL HepG2 Assay for M19 Transcription Factor (Internal Marker) (AID 2282974; active = hit-call score of the fitted dose curve at least 0.9, where 1 is the maximum); conditions: HepG2 Attagene TRANS-FACTORIAL M19 internal marker reporter
Summary of the method: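 HepG2 cells transiently transfected with multiple GAL4-UAS reporter transcription units were exposed to chemicals for 24 h. Reporter mRNA was read by RT-PCR, 6-FAM primer extension, HpaI digestion and capillary electrophoresis; gain of signal fitted relative to DMSO.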

[19] = ATG_GAL4_TRANS: Attagene TRANS-FACTORIAL HepG2 Assay for GAL4 (Internal Marker) (AID 2282976; active = hit-call score of the fitted dose curve at least 0.9, where 1 is the maximum); conditions: HepG2 Attagene TRANS GAL4 internal marker reporter
Summary of the method: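 Fluorescence from capillary electrophoresis of labelled RT-PCR products quantifies reporter mRNA induction after 24 h dosing of HepG2 cells carrying transfected GAL4-UAS reporter transcription units. Vehicle DMSO serves as baseline.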

[20] = molecular target: Estrogen-related receptor gamma (Homo sapiens) (UniProt P62508); test: ATG_ERRg_TRANS: Attagene TRANS-FACTORIAL HepG2 Assay for human Estrogen-Related Receptor gamma (ERRg) (AID 2282977; active = hit-call score of the fitted dose curve at least 0.9, where 1 is the maximum;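 note: hits increase reporter signal over DMSO so potencies reflect activators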); conditions: HepG2 Attagene TRANS reporter, ERRg transactivation
Estrogen-related receptor gamma (Homo sapiens), sequence (P62508 whole entry, looked up, the tested form may be a part): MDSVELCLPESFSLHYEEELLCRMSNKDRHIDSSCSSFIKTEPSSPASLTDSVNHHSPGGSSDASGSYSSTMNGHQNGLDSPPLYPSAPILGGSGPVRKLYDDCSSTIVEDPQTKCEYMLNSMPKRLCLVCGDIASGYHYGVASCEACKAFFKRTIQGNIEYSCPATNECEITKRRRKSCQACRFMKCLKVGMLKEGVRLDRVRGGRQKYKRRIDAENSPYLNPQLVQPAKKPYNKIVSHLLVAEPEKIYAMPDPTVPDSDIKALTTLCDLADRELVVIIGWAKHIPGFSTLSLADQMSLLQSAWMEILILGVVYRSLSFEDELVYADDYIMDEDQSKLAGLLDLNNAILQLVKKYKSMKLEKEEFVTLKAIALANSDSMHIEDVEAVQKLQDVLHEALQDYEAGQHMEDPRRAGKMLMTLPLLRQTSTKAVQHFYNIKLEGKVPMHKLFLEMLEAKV
Summary of the method: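 Induction of reporter transcripts through a chimeric NR-Gal4 protein is quantified in transfected human HepG2 liver cells after 24 h chemical exposure, using RT-PCR with capillary electrophoresis detection and DMSO as baseline.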

Measured: AC50

CCN(CCO)c1cccc(C)c1
active: [2] 27.8 µM
inactive: all other assays above

CCCCCCOc1cc(C)c(O)c(C)c1C
active: [2] 3.01 µM | [13] 9.58 µM
not listed: [16] | [18] | [19]
inactive: all other assays above

CC(=O)Nc1ccc2c(c1)Cc1cc(NC(C)=O)ccc1-2
not listed: [15] | [16] | [18] | [19] | [20]
inactive: all other assays above

O=S(=O)(Oc1ccc(Cl)cc1Cl)c1ccccc1
active: [2] 2.2 µM | [12] 63.4 µM | [13] 6.51 µM | [15] 5.33 µM
not listed: [16] | [18] | [19]
inactive: all other assays above

C[Si](C)(C)O[Si](O)(O)O
active: [2] 26.9 µM
not listed: [14] | [16] | [18] | [19] | [20]
inactive: all other assays above

OCCNCc1ccccc1
not listed: [16] | [20]
inactive: all other assays above

CCC(C)(C)C1CCCCC1OC(C)=O (configuration not stated)
active: [2] 27.2 µM
not listed: [18] | [20]
inactive: all other assays above

CC(C)(C)C(=O)CCc1ccc(Cl)cc1
active: [2] 9.79 µM | [13] 41.2 µM | [15] 17.7 µM
not listed: [18] | [19] | [20]
inactive: all other assays above

CCOC(=O)CC(C(C)=O)C(C)=O
not listed: [14] | [16] | [19] | [20]
inactive: all other assays above

CCC(Cc1ccccc1)(C(=O)c1ccc(N2CCOCC2)cc1)N(C)C (configuration not stated)
active: [1] 42 µM | [2] 1.7 µM | [4] 21.4 µM | [9] 30.2 µM | [10] 49.8 µM | [11] 23.5 µM | [13] 6.85 µM | [15] 1.03 µM
not listed: [14] | [19] | [20]
inactive: all other assays above

CCCCC/C=C\CCC=O
active: [2] 27.8 µM
not listed: [19] | [20]
inactive: all other assays above

[Cl][Bi]([Cl])([c]1ccccc1)([c]1ccccc1)[c]1ccccc1
active: [1] 5.48 µM | [5] 5.6 µM | [10] 5.75 µM | [15] 2.74 µM | [17] 6.04 µM
not listed: [16] | [19] | [20]
inactive: all other assays above

COCC(C)N (configuration not stated)
active: [2] 83.6 µM
not listed: [14] | [15] | [16] | [18] | [19] | [20]
inactive: all other assays above

O=S(=O)(O)c1ccccc1C=Cc1ccc(-c2ccc(C=Cc3ccccc3S(=O)(=O)O)cc2)cc1
active: [11] 32.4 µM | [12] 57.8 µM
not listed: [14] | [16] | [19] | [20]
inactive: all other assays above

FC(F)(F)C(=NOCC1OCCO1)c1ccc(Cl)cc1
active: [2] 12.1 µM | [3] 130 µM
not listed: [16] | [19] | [20]
inactive: all other assays above

CC(=O)c1ccc2c(c1)CCCC2
active: [2] 26.4 µM
not listed: [14] | [16] | [18] | [19] | [20]
inactive: all other assays above
